{"source": "PubChem BioAssay AID368", "about": "(University of Pittsburgh Molecular Library Screening Center, 2006)", "note": "Screen size: about 65,000 compounds; about 85 (0.1%) were called active. What follows is part of a selection rich in actives, with near analogues and random picks from the rest. Values without a mark were called inactive. Rule as the data show it: active = inhibition above about 50%; inactive = the rest."}
{"molecular_target": "M-phase inducer phosphatase 2 (Homo sapiens) (UniProt P30305)", "sequence (P30305 whole entry, looked up, the tested form may be a part)": "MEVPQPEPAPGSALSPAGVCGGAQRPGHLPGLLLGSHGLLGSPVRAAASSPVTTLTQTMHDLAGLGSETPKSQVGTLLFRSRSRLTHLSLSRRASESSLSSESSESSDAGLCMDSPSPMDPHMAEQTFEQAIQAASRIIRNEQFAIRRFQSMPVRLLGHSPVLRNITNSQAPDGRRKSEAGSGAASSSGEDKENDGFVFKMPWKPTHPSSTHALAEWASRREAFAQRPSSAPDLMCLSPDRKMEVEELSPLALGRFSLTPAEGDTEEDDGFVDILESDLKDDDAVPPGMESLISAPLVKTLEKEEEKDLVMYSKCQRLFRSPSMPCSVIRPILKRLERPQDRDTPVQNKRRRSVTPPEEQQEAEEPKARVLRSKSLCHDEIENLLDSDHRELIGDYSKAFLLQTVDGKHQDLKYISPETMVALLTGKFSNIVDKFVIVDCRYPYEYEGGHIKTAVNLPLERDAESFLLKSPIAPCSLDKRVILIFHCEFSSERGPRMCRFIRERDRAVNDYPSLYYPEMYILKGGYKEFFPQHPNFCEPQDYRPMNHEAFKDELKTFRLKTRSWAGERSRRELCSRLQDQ", "experiment": "human Cdc25B tyrosine phosphatase blockers – biochemical, OMFP fluorescence, catalytic domain, primary screen (AID 368)", "details": "recombinant Cdc25B, OMFP fluorescence Ex485/Em525; active compounds read high;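 compounds tested at 10 µM final in the well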"}
{"compound": "CCOc1cc(N2CCOCC2)c(OCC)cc1NC(=O)COc1cccc2cccnc12", "inhibition": "-6.8%"}
{"compound": "Cc1ncc(CC(=O)n2cc(C(=O)c3cc(Cl)ccc3O)cn2)s1", "inhibition": "-7.5%"}
{"compound": "CCOC(=O)C1=C(C)NC(C)=C(C(=O)OCC)C1C1=COCCO1", "inhibition": "1.59%"}
{"compound": "CCOC(=O)c1c(C)[nH]c(C(=O)NCc2ccccc2OC)c1C", "inhibition": "0.611%"}
{"compound": "Cc1ccc(N)cc1-n1c(C)ccc1C", "inhibition": "1.36%"}
{"compound": "CC1CN(C(=O)c2ccc3c(c2)OCO3)OC(c2ccccc2)O1", "note": "(stereo unspecified)", "inhibition": "-8.81%"}
{"compound": "O=C(CSc1nnc(-c2cccnc2)n1Cc1ccco1)c1ccc(Cl)c(Cl)c1", "inhibition": "8.97%"}
{"compound": "Clc1ccccc1CSc1nnc(-c2ccco2)c(-c2ccco2)n1", "inhibition": "-25.9%"}
{"compound": "Cc1nc2c(-c3ccccc3)c(C)[nH]n2c(=O)c1Cl", "inhibition": "-4.09%"}
{"compound": "CC(=O)Nc1ccc(NS(=O)(=O)c2cc(C)sc2C)cc1", "inhibition": "7.75%"}
{"compound": "O=C(CN1C(=O)C2C3C=CC(C3)C2C1=O)NCCc1ccccc1Cl", "note": "(stereo unspecified)", "inhibition": "-3.46%"}
{"compound": "O=C1NC(Nc2nc3ccccc3s2)(C(F)(F)F)C(=O)N1C1CCCCC1", "note": "(stereo unspecified)", "inhibition": "-0.883%"}
{"compound": "O=C1c2ccccc2C(=O)N1CCc1nn[nH]n1", "inhibition": "2.01%"}
{"compound": "CCOC(=O)C(CC)Sc1ncnc2c1nnn2-c1ccc(F)cc1", "note": "(stereo unspecified)", "inhibition": "-12.7%"}
{"compound": "O=S(=O)(c1ccc2ccccc2c1)N1CCN(S(=O)(=O)N2CCOCC2)CC1", "inhibition": "-4.37%"}
{"compound": "C=CCNC(=O)CSc1nc2sc(C)c(C)c2c(=O)[nH]1", "inhibition": "-5.03%"}
{"compound": "CC(C)C(c1nnnn1C1CCCC1)N1CCN(c2ccccc2F)CC1", "note": "(stereo unspecified)", "inhibition": "-10.2%"}
{"compound": "Fc1ccccc1CCNc1nnnn1-c1ccccc1", "inhibition": "0.973%"}
{"compound": "CC(C)(C)Oc1ncc(Br)c(OC(C)(C)C)n1", "inhibition": "-14.4%"}
{"compound": "CCC(=O)Nc1cccc(NC(=O)CSc2nnnn2C2CCCC2)c1", "inhibition": "-2.8%"}
{"compound": "CC(=O)N1CCC(C(=O)Nc2nc(-c3ccccc3)ns2)CC1", "inhibition": "-5.67%"}
{"compound": "O=C(c1ccccc1)c1ccc2nc(N3CCCCC3)c3nncn3c2c1", "inhibition": "-11.8%"}
{"compound": "C=CCNc1nnc(SCC(=O)N2CCCCC2)c2ccccc12", "inhibition": "-10.6%"}
{"compound": "O=C(NC1(C(F)(F)F)N=C2SCCN2C1=O)c1ccco1", "note": "(stereo unspecified)", "inhibition": "0.794%"}
{"compound": "Cc1nc(Nc2ccc3c(c2)OCCO3)c2nnn(Cc3ccccc3Cl)c2n1", "inhibition": "-17.1%"}
{"compound": "O=C(NC1=NCCS1)c1ccc(Cl)s1", "inhibition": "1.03%"}
{"compound": "CCOC(=O)c1cccc(NC(=O)C2CCCN(S(=O)(=O)c3cnc[nH]3)C2)c1", "note": "(stereo unspecified)", "inhibition": "-1.24%"}
{"compound": "CC1CN(C2CCN(C(=O)COc3ccccc3)CC2)CC(C)O1", "note": "(stereo unspecified)", "inhibition": "-13.1%"}
{"compound": "COc1ccc(Cl)cc1NC(=O)c1oc(C)nc1C", "inhibition": "-1.12%"}
{"compound": "CC(C)C1Cc2c(sc3c2c(=O)n(-c2ccccc2)c2nncn32)CO1", "note": "(stereo unspecified)", "inhibition": "-39.8%"}
{"compound": "Fc1ccccc1C(c1nnnn1Cc1ccc2c(c1)OCO2)N1CCN(Cc2ccccc2)CC1", "note": "(stereo unspecified)", "inhibition": "-4.84%"}
{"compound": "CN1C(=O)c2ccc(NC(=O)c3c(F)c(F)c(F)c(F)c3F)cc2C1=O", "inhibition": "2.43%"}
{"compound": "O=C1CCCc2c1[nH]c1ccc(Br)cc21", "inhibition": "5.28%"}
{"compound": "Cc1ccc(S(=O)(=O)N2CCC(C(=O)OCC(=O)N3CC(=O)Nc4ccccc43)CC2)cc1", "inhibition": "-6.66%"}
{"compound": "COc1ccc(C(=O)N2CCC(C(=O)Nc3cccc(C)c3)CC2)cc1OC", "inhibition": "-5.03%"}
{"compound": "Cc1ccc(C(c2nnnn2CS(=O)(=O)c2ccc(C)cc2)N2CCC(C(N)=O)CC2)cc1", "note": "(stereo unspecified)", "inhibition": "-6.28%"}
{"compound": "Fc1cc(F)c2nc(N3CCOCC3)sc2c1", "inhibition": "0.504%"}
{"compound": "COc1ccc(CCNC(=O)c2cc(-c3ccc4c(c3)OCO4)on2)cc1OC", "inhibition": "-4.69%"}
{"compound": "O=C(CN1C(=O)C2C3C=CC(C3)C2C1=O)NCC1COc2ccccc2O1", "note": "(stereo unspecified)", "inhibition": "-2.93%"}
{"compound": "O=C(CCCn1c(=O)oc2ccccc21)Nc1cccnc1", "inhibition": "-11.7%"}
{"compound": "COc1ccc(NS(=O)(=O)c2ccc(NC(C)=O)cc2)cc1OC", "inhibition": "-8.27%"}
{"compound": "c1nnc2c3c4c(sc3ncn12)CCC4", "inhibition": "0.998%"}
{"compound": "CC1Cc2ccccc2N1C(=O)Cn1cnc2ccccc2c1=O", "note": "(stereo unspecified)", "inhibition": "-1.71%"}
{"compound": "COc1ccc(C)cc1NC(=O)c1[nH]c(C)c(C(C)=O)c1C", "inhibition": "-7.67%"}
{"compound": "O=C(c1ccc(S(=O)(=O)N2CCOCC2)cc1)N1CCN(c2ccccc2)CC1", "inhibition": "1.6%"}
{"compound": "Cc1cc(C)cc(NC(=O)N2CCC(NC(=O)c3ccc(F)cc3)CC2)c1", "inhibition": "5.11%"}
{"compound": "CC(=O)Nc1ccc(S(=O)(=O)NCCc2ccccc2)cc1", "inhibition": "-7.41%"}
{"compound": "CCOC(=O)Cn1c(N)c(C(=O)OC)sc1=S", "inhibition": "-11%"}
{"compound": "CCN(CC)C(=O)C1CCC(C)(C(=O)O)C1(C)C", "note": "(stereo unspecified)", "inhibition": "-11.3%"}
{"compound": "CCOc1cc(NC(=O)c2ccco2)c(OCC)cc1NC(=O)COc1ccccc1", "inhibition": "2.37%"}
{"compound": "CCOC(=O)c1[nH]c2c(c1C)C(=O)CC(c1ccc(N(C)C)cc1)C2", "note": "(stereo unspecified)", "inhibition": "-8.71%"}
{"compound": "CCCOP(=O)(c1ccc(N(C)C)cc1)C(O)c1cc(OC)c(OC)c(OC)c1", "note": "(stereo unspecified)", "inhibition": "-0.929%"}
{"compound": "CC(=O)Nc1ccn(Cc2c(F)cccc2Cl)n1", "inhibition": "-13%"}
{"compound": "COc1ccc(-n2nc3c(c2NC(=O)Cc2cccc(C)c2)CS(=O)C3)cc1", "note": "(stereo unspecified)", "inhibition": "-6.02%"}
{"compound": "O=C(Nc1cccc(NC(=O)N2CCN(c3ccccc3)CC2)c1)N1CCN(c2ccccc2)CC1", "inhibition": "76.4% (active)"}
{"compound": "COc1ccc(C(=O)NCc2cn3ccccc3n2)cc1", "inhibition": "8.6%"}
{"compound": "Cc1cc(NS(=O)(=O)c2ccccc2)no1", "inhibition": "-0.238%"}
{"compound": "CCOC(=O)C1CCCN(C(=O)C2CCN(c3nnc(-n4cccc4)s3)CC2)C1", "note": "(stereo unspecified)", "inhibition": "6.02%"}
{"compound": "COc1cccc2c(C)c(C(=O)O)[nH]c12", "inhibition": "50.5% (active)"}
{"compound": "CCn1c(SCC(=O)Nc2cccc(F)c2)nnc1-c1cc2cc(Br)ccc2o1", "inhibition": "-5.35%"}
{"compound": "CC1OC2C(OC1C)N(S(C)(=O)=O)CCN2S(C)(=O)=O", "note": "(stereo unspecified)", "inhibition": "-4.42%"}
{"compound": "O=C(OCC(=O)c1cccs1)C1=COCCO1", "inhibition": "-13.5%"}
{"compound": "Cc1ccc(CNC(=O)CN2CCN(Cc3ccc(Cl)cc3)C2=O)cc1", "inhibition": "1.98%"}
{"compound": "COC(=O)c1c(NC(=O)c2cccs2)sc2c1CCCC2", "inhibition": "-11.6%"}
{"compound": "CC(=O)OCc1cc2cc(C)ccc2[nH]c1=O", "inhibition": "8.17%"}
{"compound": "C=CCn1c(SCC(=O)NC23CC4CC(CC(C4)C2)C3)nc(O)cc1=O", "inhibition": "2.29%"}
{"compound": "CCn1ncc(C2=NOC(C(=O)N3CCN(c4ccccc4)CC3)C2)c1C", "note": "(stereo unspecified)", "inhibition": "-17.4%"}
{"compound": "CCOC(=O)c1c(C)nc(-c2ccccc2)nc1NC(=O)C(C)C", "inhibition": "-5.5%"}
{"compound": "CCc1c(C)nc2cc(-c3cccs3)[nH]n2c1=O", "inhibition": "-13.1%"}
{"compound": "CCOC(=O)c1sc2nc(CSCC(=O)OCc3ccc(C(=O)OC)o3)[nH]c(=O)c2c1C", "inhibition": "-1.69%"}
{"compound": "COc1ccccc1C1/C(=C(/O)c2ccc(OC(C)C)cc2)C(=O)C(=O)N1c1cc(C)on1", "note": "(stereo unspecified)", "inhibition": "22%"}
{"compound": "COC(=O)c1ccc(NC(=O)CN(c2ccc(C)cc2)S(=O)(=O)c2c(C)n[nH]c2C)cc1", "inhibition": "5.5%"}
{"compound": "Cc1noc(/C=C/N(C)C)c1S(=O)(=O)N1CCCC(C(=O)NCc2ccco2)C1", "note": "(stereo unspecified)", "inhibition": "-8.56%"}
{"compound": "O=C(O)C1CC=C(Cl)CC1C(=O)NCc1ccccc1", "note": "(stereo unspecified)", "inhibition": "-4.83%"}
{"compound": "Nc1ccc(SCCN2C(=O)c3ccccc3C2=O)cc1", "inhibition": "3.47%"}
{"compound": "COc1ccc(OC)c(C2N(c3ccccn3)C(=O)C3CCCN32)c1", "note": "(stereo unspecified)", "inhibition": "6.93%"}
{"compound": "COc1cc2cc(CN(CCN3CCCC3)C(=O)Nc3ccccc3Cl)c(=O)[nH]c2cc1OC", "inhibition": "-1.08%"}
{"compound": "CC(=O)c1c(C)c[nH]c1C", "inhibition": "-2.46%"}
{"compound": "COc1ccc(C(=O)c2oc3ccc(Br)cc3c2NC(C)=O)cc1", "inhibition": "1.8%"}
{"compound": "CC(C)OC(=O)c1sc2nc3c(cc2c1N)C(=O)CCC3", "inhibition": "15.7%"}
{"compound": "O=C(Nc1ccc(F)cc1)c1cccnc1N1CCOCC1", "inhibition": "0.374%"}
{"compound": "CCN1C(=O)C(C(=O)NC(C)c2ccccc2)C2CC1(C)Oc1ccccc12", "note": "(stereo unspecified)", "inhibition": "-6.65%"}
{"compound": "CCOC(=O)N1CCC(NC(=O)CN2C(=O)COc3ccc(C(C)(C)C)cc32)CC1", "inhibition": "-4.53%"}
{"compound": "CCc1c(C)n([O-])c2c([n+]1=O)CCCCC2", "inhibition": "-6.36%"}
{"compound": "COCCNC(=O)C(c1ccc(C)o1)N(Cc1cccs1)C(=O)c1snc(C(N)=O)c1N", "note": "(stereo unspecified)", "inhibition": "-5.11%"}
{"compound": "CCCC(=O)Nc1ccc(C(=O)NCCCn2ccnc2)cc1", "inhibition": "2.06%"}
{"compound": "O=C(COc1cccc(-n2cnnn2)c1)NCCC1=CCCCC1", "inhibition": "-1.12%"}
{"compound": "O=C(Nc1ccc2c(c1)nc1n2CCCCC1)c1cc(S(=O)(=O)N2CCOCC2)ccc1Cl", "inhibition": "7.55%"}
{"compound": "COc1cccc(N(C(=O)c2ccn[nH]2)C2(C(=O)Nc3c(C)cccc3C)CCCCC2)c1", "inhibition": "4.58%"}
{"compound": "CC1CCCC(C)N1C(=O)CN1CCN(c2nc(-c3ccc(F)cc3)cs2)CC1", "note": "(stereo unspecified)", "inhibition": "-8.69%"}
{"compound": "COCCNC(=O)CN(C(=O)CCC(=O)Nc1cc(C)on1)c1ccc(C)cc1C", "inhibition": "11.4%"}
{"compound": "Cc1cc(=O)oc(C)c1C(=O)NC1CC(C)(C)NC(C)(C)C1", "inhibition": "-30.7%"}
{"compound": "CCC1SC2=NCCN2C1(O)c1ccc(Cl)cc1", "note": "(stereo unspecified)", "inhibition": "1.15%"}
{"compound": "CCN(CCCCOC(=O)c1ccc(OC)c(OC)c1)C(C)Cc1ccc(OC)cc1", "note": "(stereo unspecified)", "inhibition": "-19.9%"}
{"compound": "CCOC(=O)N1CCN(C(=O)CSc2ccc(Cl)cc2)CC1", "inhibition": "3.41%"}
{"compound": "COc1ccccc1NC(=O)CSc1nnc(Cn2nnc(-c3ccccc3)n2)n1-c1ccccc1", "inhibition": "-10.9%"}
